20 compounds from PubChem BioAssay (EPA / NIEHS) can be followed below.

Where “and” joins values, the source holds several entries; their conditions need not be identical. Equal entries are not always repeated. Inconclusive results are not listed. Calls of active or inactive are those of the source. The calls were made as follows, unless noted: active = hit-call score of the fitted dose curve at least 0.9, where 1 is the maximum; inconclusive = response in the unintended direction; inactive = score below 0.9.

A short description of one assay: APR_HepG2_CellCycleArrest_1hr: Apredica 1-hour HepG2 Assay for Cell Cycle Arrest (AID 2282666; active = hit-call score of the fitted dose curve at least 0.9, where 1 is the maximum; inactive = score below 0.9). The following applies: high-content imaging, actives raise or lower the signal. In short, it runs like this:
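HepG2 cells exposed for 1 h to 0.39–200 uM compound (0.5% DMSO). Fixed, Hoechst-stained nuclei imaged by ArrayScan; DNA content quantified by Cell Cycle analysis; bidirectional fit against DMSO.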
With `CCSC(=O)N(CC)C1CCCCC1`, the outcome was inactive. On the same count and under the same terms, the same measure for `CCC(C)(CC)c1cc(NC(=O)c2c(OC)cccc2OC)on1`: “inactive”; for `CCNc1nc(NC(C)C)nc(SC)n1`: “inactive”; for `Cc1ccccc1CO[C@@H]1C[C@@]2(C(C)C)CC[C@]1(C)O2`: “inactive”. The same measure, in the same setting: the same measure for `CN(C)c1nc(=O)n(C2CCCCC2)c(=O)n1C`: “inactive”.

A short description of the next assay: ACEA_ER_80hr: ACEA Biosciences xCELLigence Real-Time Cell Analysis on Estrogen Receptor Agonism for Proliferation (AID 2282667). The following applies: T47D proliferation, impedance (xCELLigence), 80 h. In short, it runs like this: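 Cell-growth kinetics were measured by impedance in T47D cells treated continuously with compound (top 100 uM final, 1:4 steps, 8 points). Activity at 80 h was scored as signal gain over the DMSO baseline.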
For the compound `CCOC(=O)C(O)(c1ccc(Cl)cc1)c1ccc(Cl)cc1`, the result was inactive. `O=C(N[C@H]1CN2CCC1CC2)c1cc2ccoc2cn1`: the outcome was inactive. On the same count and under the same terms, then `NS(=O)(=O)C(F)(F)C(F)(F)C(F)(F)C(F)(F)C(F)(F)C(F)(F)C(F)(F)C(F)(F)F`, with “inactive”; and `O=C(NC(=O)c1c(F)cccc1F)Nc1cc(Cl)c(OC(F)(F)C(F)F)c(Cl)c1`, with “inactive”. `Clc1ccc(C(Cl)(Cl)Cl)cc1`: the outcome was inactive. Still for that read-out and setting: the same measure for `Cc1cccc(C)c1N`: “inactive”; for `Cc1cc2c3c(c1)C(c1ccccc1)=N[C@@H](NC(=O)c1ccncc1)C(=O)N3CC2`: “inactive”. On to `CCC(C)(c1ccc(O)cc1)c1ccc(O)cc1`, for which the AC50 – broadly, the midpoint of the concentration-response curve, whichever way the signal moves – was 285 nM (active) [middle of 4 runs]. As for `N#Cc1ccc(N(CC(N)=O)CC(F)(F)F)cc1C(F)(F)F`, the outcome was inactive.

For `c1cc2ccc3cccc4ccc(c1)c2c34`, the result was inactive. Same read-out and setting: then `C=CC(N)=O`, with “inactive”; and `O=S(=O)(O)C(F)(F)C(F)(F)C(F)(F)C(F)(F)F`, with “inactive”.

Consider `Oc1ccc(C(c2ccc(O)cc2)(C(F)(F)F)C(F)(F)F)cc1`, for which the AC50 is 102 nM (active) and 189 nM (active) and 262 nM (active). Take `O=C(O)C(F)(F)C(F)(F)C(F)(F)C(F)(F)C(F)(F)C(F)(F)C(F)(F)C(F)(F)F`: the result was inactive. Turning to `ClC1=C(Cl)[C@]2(Cl)[C@@H]3[C@@H]4C[C@@H]([C@H]5O[C@@H]45)[C@@H]3[C@@]1(Cl)C2(Cl)Cl`, the AC50 was 10.8 µM (active).

A short description of a further assay: APR_HepG2_CellLoss_1hr: Apredica 1-hour HepG2 Assay for Cell Loss (AID 2282668; active = hit-call score of the fitted dose curve at least 0.9, where 1 is the maximum; inactive = score below 0.9;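 also: curves fitted both ways against DMSO so gain or loss of cells counts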). The following applies: high-content imaging. In short, it runs like this: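 HepG2 cells were treated for 1 h with compound at 0.39–200 uM, in duplicate, in 0.5% DMSO. After formaldehyde fixation, Hoechst 33342-stained nuclei were imaged on an ArrayScan to count cells. Data were fitted bidirectionally versus DMSO.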
Turning to `CCSC(=O)N(CC)C1CCCCC1`, the outcome was inactive. On the same count and under the same terms, then `CCC(C)(CC)c1cc(NC(=O)c2c(OC)cccc2OC)on1`, with “inactive”. On the same count and under the same terms, the same measure for `CCNc1nc(NC(C)C)nc(SC)n1`: “inactive”; for `Cc1ccccc1CO[C@@H]1C[C@@]2(C(C)C)CC[C@]1(C)O2`: “inactive”; for `CN(C)c1nc(=O)n(C2CCCCC2)c(=O)n1C`: “inactive”.

A further assay can be described thus: APR_HepG2_MicrotubuleCSK_1hr: Apredica 1-hour HepG2 Assay for Microtubule CSK Stabilty (AID 2282669; active = hit-call score of the fitted dose curve at least 0.9, where 1 is the maximum; inactive = score below 0.9). The following applies: HepG2 microtubule cytoskeleton imaging, actives raise or lower the signal. How it is done: APR_HepG2_1hr is a cell-based, multiplexed-readout assay that uses HepG2, a human liver cell line, with measurements taken at 1 hour after chemical dosing in a 384-well plate.APR_HepG2_MicrotubuleCSK_1hr is one of 10 assay component(s) measured or calculated from the APR_HepG2_1hr assay. It is designed to make measurements of protein conformation, a form of conformation reporter, as detected with fluorescence intensity signals by HCS Fluorescent Imaging technology.Data from the assay component APR_HepG2_MicrotubuleCSK_1hr was analyzed into 1 assay endpoint. This assay endpoint, APR_HepG2_MicrotubuleCSK_1hr, was analyzed with bidirectional fitting relative to DMSO as the negative control and baseline of activity. Using a type of conformation reporter, measures of protein for gain or loss-of-signal activity can be used to understand the signaling at the cellular-level. Furthermore, this assay endpoint can be referred to as a primary readout, because this assay has produced multiple assay endpoints where this one serves a signaling function. To generalize the intended target to other relatable targets, this assay endpoint is annotated to the cell morphology intended target family, where the subfamily is cell conformation.
Cells were treated with dimethyl sulfoxide (DMSO) as a solvent control at a final concentration of 0.5% v/v or with compounds in DMSO with a resulting final DMSO concentration of 0.5% v/v. Compound treatment was done at concentrations of 0.39, 0.78, 1.56, 3.12, 6.24, 12.5, 25, 50, 100, and 200 uM in duplicate on each plate. Cells were treated with compounds for 1, 24, or 72 hr. Carbonyl […] m-chloro-phenylhydrazone (CCCP) and taxol were used as positive controls for mitochondrial function and cytoskeletal stability, respectively; DMSO served as the negative control for this experiment. Cells were fixed by the direct addition of 50 uL formaldehyde in Hank's Balanced Salt Solution (HBSS) to a final concentration of 3.7%. After incubation in the fixation medium for 30 min at room temperature (293-298 K), cells were rinsed twice with HBSS and treated with cell permeabilization buffer (16 uL of 0.5% Triton X-100) for 10 min at room temperature (293-298 K) before labeling. For mitochondrial membrane potential and mitochondrial measurements, pre-fixed cells were incubated with 50 uL of MitoTracker Red CMXRos (Invitrogen) at a concentration of 250 nM for 30 min before fixation. In the remaining cases, post-fixed cells were labeled by incubation with a multiplexed mixture of primary antibodies in HBSS for 60 min at room temperature (293-298 K) to detect immunoreactivity of c-Jun (1:500), phospho-histone H3 (1:100), phospho-histone H2A.x (1:200), p53 (1:400), alpha-tubulin (1:200) and Hoechst 33342 (2 ug/mL). Cells were labeled for multiplexed imaging on two separate plates: a) Hoechst 33342, MitoTracker Red, phospho-histone H3, and alpha-tubulin, and b) Hoechst 33342, phospho-histone H2A.x, and c-Jun. A final rinse with HBSS (50 uL) was performed before analysis. The primary and secondary antibodies for the proteins were phospho-histone H3 (rabbit anti-phospho-histone H3 and FITC-donkey anti-rabbit IgG), phospho-histone H2A.x (mouse anti-phospho-histone H2A.x and FITC-donkey anti-mouse IgG), c-Jun (rabbit anti-phospho-c-Jun and Cy3-donkey anti-rabbit IgG), p53 (sheep anti-p53 and Cy5-donkey anti-sheep IgG), alpha-tubulin (mouse anti-alpha-tubulin and Cy5-donkey anti-mouse IgG). […]
Regarding `CCSC(=O)N(CC)C1CCCCC1`, the compound was called inactive. `CCC(C)(CC)c1cc(NC(=O)c2c(OC)cccc2OC)on1`: the result was inactive. Same read-out and setting: the same measure for `CCNc1nc(NC(C)C)nc(SC)n1`: “inactive”; for `Cc1ccccc1CO[C@@H]1C[C@@]2(C(C)C)CC[C@]1(C)O2`: “inactive”.
